Key:
[1] = system: Vero E6 infected with SARS-CoV-2; experiment: morphology score (similarity to uninfected cells); higher = more like uninfected cells; details: 24 h
[2] = system: Vero E6 infected with SARS-CoV-2; experiment: SARS-CoV-2 infection rate relative to infected DMSO; higher = more infection, active = 60 or less; details: 24 h

Row | SMILES | morphology score [1] | SARS-CoV-2 infection rate [2]
1 | OC(CCN1CCCCC1)(c1ccccc1)C1CCCCC1 (configuration not stated) [trihexyphenidyl] (10 µM) | 0.167 | 92% (inactive)
2 | CC(C)[N+](C)(CCOC(=O)C1c2ccccc2Oc2ccccc21)C(C)C [propantheline] (10 µM) | 0.214 | 99.5% (inactive)
3 | CN(Cc1ccccc1)C(=O)[C@H](Cc1ccc2ccccc2c1)NC(=O)[C@@H]1CCCN1C(=O)Nc1ccccc1[N+](=O)[O-] (10 µM) | 0.00351 | 108% (inactive)
4 | CC[C@@H](C)c1ccc(NC(=O)Cn2cnc3c2c(=O)n(C)c(=O)n3C)cc1 (racemic) (10 µM) | 0.119 | 92% (inactive)
5 | Nc1ccc(/N=N/c2ccccc2)c(N)n1 [phenazopyridine] (10 µM) | 0.34 | 87.5% (inactive)
6 | CN1Cc2ccccc2[C@@H]2c3cccc4[nH]cc(c34)C[C@H]21 (10 µM) | 0.609 | 95.5% (inactive)
7 | Cc1cccc(C)c1NC(=O)CC12CCCN1CCC2 [pilsicainide] (10 µM) | -0.223 | 115% (inactive)
8 | O=C(O)C[C@H]1CC[C@H](c2ccc(-c3ccc(Nc4ccc(C(F)(F)F)nc4)cn3)cc2)CC1 (10 µM) | 0.27 | 73.5% (inactive)
9 | Cc1ccc2c(c1)=C(c1ccccc1)C(C1=NN(C(=O)CCC(=O)O)C(c3ccc(Br)cc3)C1)C(=O)N=2 (configuration not stated) (10 µM) | -0.085 | 104% (inactive)
10 | CCC1(c2c[nH]cn2)Cc2ccccc2C1 [atipamezole] (10 µM) | -0.114 | 112% (inactive)
11 | COc1ccccc1N1CCN(CCN(C(=O)C2CCCCC2)c2ccccn2)CC1 (10 µM) | 0.0947 | 118% (inactive)
